From PubChem BioAssay AID624417 (National Center for Advancing Translational Sciences (NCATS), 2012)
Screen size: about 410,000 compounds; about 6,400 (1.6%) were called active. Inconclusive results (about 20%) are left out. Calls follow the shape of the dose curve; as a rule, active = well fitted inhibition curve with a large enough effect; inconclusive = small, poorly fitted or top-dose-only effect; inactive = no such curve, though single readings can be large or run the other way. Shown is part of a subset that was picked to be rich in actives. Entries that show only a call come without a potency.
Also: nearly all actives have a fitted effect of over 55% in size.
Potency is read from the fitted curve at half-maximal effect.

What follows are compounds tested against Glucagon-like peptide 1 receptor (Homo sapiens) (UniProt P43220) (assay: qHTS of GLP-1 Receptor Inverse Agonists (Inhibition Mode)). Settings: HEK293 GLP-1R CRE-luciferase, luminescence, 24 h, GLP-1R form is constitutively active; series mostly up to 38.3 µM.
Chain of Glucagon-like peptide 1 receptor (Homo sapiens) (P43220 whole entry, looked up): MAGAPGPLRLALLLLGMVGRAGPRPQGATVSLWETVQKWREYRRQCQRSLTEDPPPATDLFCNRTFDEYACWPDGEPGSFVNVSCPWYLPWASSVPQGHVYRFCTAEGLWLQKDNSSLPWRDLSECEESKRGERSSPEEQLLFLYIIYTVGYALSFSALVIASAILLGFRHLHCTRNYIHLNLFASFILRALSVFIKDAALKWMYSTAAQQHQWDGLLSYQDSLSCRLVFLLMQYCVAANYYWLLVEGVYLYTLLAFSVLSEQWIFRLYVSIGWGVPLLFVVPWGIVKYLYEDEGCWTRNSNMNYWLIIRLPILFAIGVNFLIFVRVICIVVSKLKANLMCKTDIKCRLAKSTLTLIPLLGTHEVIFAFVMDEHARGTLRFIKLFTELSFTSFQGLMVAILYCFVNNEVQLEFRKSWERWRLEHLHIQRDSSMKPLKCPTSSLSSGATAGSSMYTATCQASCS
Method in brief: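 Readout was luciferase luminescence, measured 12 min after detection reagent at room temperature. Beforehand, GLP-1R reporter HEK293 cells had sat 12 h, then received compounds for 24 hr at 37 deg C.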
`O=C(O)c1ccc(N=NN2CCOCC2)cc1` was tested, and the Potency was “inactive”. `COc1cccc(CN(C)C(=O)CC[C@H]2O[C@@H](n3cnc4c(NC(=O)c5ccccc5)ncnc43)[C@H](O)[C@@H]2O)c1` was tested, and the Potency was “inactive”. With `O=C(COC(=O)CCc1c[nH]c2ccccc12)Nc1cccc(Cl)c1` the Potency was “inactive”. In the case of `COCCNC(=O)C1C(=O)Nc2ccccc2C(=O)N1c1ccc2c(c1)OCCO2` (stereo not drawn), the Potency is reported as “inactive”. `COc1ccc(CCC(=O)NCCc2csc(-c3ccc(Cl)cc3)n2)cc1` was tested, and the Potency was 10 µM (active). In the case of `CC1(C(=O)NS(=O)(=O)c2cccc(OC(F)F)c2)CCN1C(=O)COc1ccc(Cl)cc1` (stereo not drawn), the Potency is reported as “inactive”. For `CCC1OC(C2CC2)CC2=C1C(=O)OC(C)(C)O2` (stereo not drawn), the Potency was “inactive”. With `COc1ccc(N(CC(=O)Nc2ccc(F)c(F)c2)S(=O)(=O)c2c(C)[nH]c(=O)[nH]c2=O)cc1` the Potency was “inactive”. In the case of `Cn1c2ccccc2c2c(C(=O)N3CCN(c4ccc(F)cc4)CC3)cn(C3CCCC3)c(=O)c21`, the Potency is reported as 10 µM (active). With `CCCNc1ncnc2c1c(-c1ccccc1)cn2-c1ccc(OCC)cc1` the Potency was 3.16 µM (active). `C[C@H]1CN([C@@H](C)CO)C(=O)CCCn2cc(nn2)CO[C@@H]1CN(C)C(=O)Nc1ccccc1` was tested, and the Potency was “inactive”. For `CC(C)C[C@H]1CN([C@@H](Cc2ccccc2)CN2CCC[C@@H]2CN2C(=O)C(=O)NC[C@@H]2Cc2ccc(O)cc2)C(=O)C(=O)N1CCc1ccccc1`, the Potency was “inactive”. `Cc1ccccc1NC(=O)CNc1ccccc1N1CCCCC1` was tested, and the Potency was 7.94 µM (active). In the case of `CCCC(=O)NC(Nc1ccccc1OC)C(Cl)(Cl)Cl` (stereo not drawn), the Potency is reported as “inactive”. With `COc1c(C)cc(C(O)c2ncc(-c3cccc(C(F)(F)F)c3)[nH]2)cc1C` (stereo not drawn) the Potency was 12.6 µM (active). `Oc1ccc(-c2nnc(Nc3ccccc3)c3ccccc23)cc1` was tested, and the Potency was “inactive”. In the case of `Cc1cc(C)c(NC(=O)C[N+](C)(C)CC(O)COc2cccc3ccccc23)c(C)c1` (stereo not drawn), the Potency is reported as “inactive”. `Cc1ccc(C)c(NS(=O)(=O)c2ccc(OCC(=O)NCc3cccnc3)cc2)c1` was tested, and the Potency was “inactive”. For `COc1ccc(OC)c(NC(=O)C2CCCN2S(=O)(=O)c2ccc3c(c2)CC(C)N3C(C)=O)c1` (stereo not drawn), the Potency was “inactive”. `O=C(CN1C(=O)NC2(CCc3ccccc32)C1=O)NC1CCCCC1` (stereo not drawn) was tested, and the Potency was “inactive”. For `COc1ccc(CC(=O)Nc2nc(-c3ccc(F)c(F)c3)cs2)cc1OC`, the Potency was 3.98 µM (active). For `COc1cccc(NC(=O)CN(C)C(=O)/C=C/c2cc(OC)ccc2OC)c1`, the Potency was “inactive”. `CCN1C(=O)[C@H]2[C@@H](c3ccc(C)cc3)N3C(=O)N(c4cccc(Br)c4)C(=O)[C@@]3(CC)[C@H]2C1=O` was tested, and the Potency was “inactive”. With `CCCCN(Cc1ccccc1)C(=O)C1CCN(Cc2sccc2C)CC1` the Potency was 7.08 µM (active). `Cc1nc(Nc2ccccc2F)c2nnn(Cc3ccccc3Cl)c2n1` was tested, and the Potency was “inactive”. With `CCOc1ccc(OCC)c(NC(=O)CN(C)S(=O)(=O)c2cccc3nsnc23)c1` the Potency was 6.31 µM (active). `CC1(C(=O)NS(=O)(=O)c2ccc(C#N)cc2)CCN1C(=O)c1ccc(C2CCCCC2)cc1` (stereo not drawn) was tested, and the Potency was “inactive”. `COc1ccc(NS(=O)(=O)c2cc(NC(=O)/C=C/c3cc(OC)c(OC)c(OC)c3)ccc2N2CCCCC2)cc1` was tested, and the Potency was “inactive”. With `O=C(NCc1ccc2c(c1)CCN2C(=O)c1ccccc1)c1ccccc1` the Potency was “inactive”. In the case of `CCc1ccccc1NC(=O)/C(=C/c1ccccc1)c1ccccc1`, the Potency is reported as 11.2 µM (active). `O=S(=O)(c1ccc2ccccc2c1)N1CCN(S(=O)(=O)N2CCOCC2)CC1` was tested, and the Potency was “inactive”. For `NC(=O)c1ccc(NC(=O)COC(=O)C(Cc2ccccc2)NC(=O)c2ccccc2)cc1` (stereo not drawn), the Potency was “inactive”. In the case of `N#Cc1ccc(-c2nc3c(Cl)cc(C(F)(F)F)cn3c2Cc2ccccc2C(F)(F)F)cc1`, the Potency is reported as “inactive”. With `O=S(=O)(c1cccc(C(F)(F)F)c1)N1CCN(c2cnccn2)CC1` the Potency was “inactive”. In the case of `Cc1ccc(Nc2ccc3cc(S(=O)(=O)N4CCCCC4)ccc3n2)cc1F`, the Potency is reported as 2.82 µM (active). For `Cc1ccn2c(-c3csc(Nc4ccc(C(=O)O)cc4)n3)c(C)nc2c1`, the Potency was “inactive”. For `COc1ccccc1C(CNC(=O)c1ccc(C)c(S(=O)(=O)N2CCCCC2)c1)N(C)C` (stereo not drawn), the Potency was “inactive”. `C[C@H]1CN([C@@H](C)CO)C(=O)CCCn2cc(nn2)CO[C@@H]1CN(C)S(=O)(=O)c1ccccc1C#N` was tested, and the Potency was “inactive”. `O=C(CN1CCCCCC1)Nc1ccc(Br)cc1Br` was tested, and the Potency was 10 µM (active). With `Cn1c(C(=O)NCCCN2CCN(c3cccc(Cl)c3)CC2)cc2c(=O)n(C)c3ccccc3c21` the Potency was “inactive”. `COc1ccc2c(c1)CCCO[C@]21O[C@H](CCO)C[C@H](O)[C@H]1O` was tested, and the Potency was “inactive”. With `CN(C)C(=O)c1cccc(-c2cnc3c(NC=O)cc(-c4ccc(C(=O)N5CCOCC5)cc4)cn23)c1` the Potency was “inactive”. In the case of `C[C@@H]1CN([C@@H](C)CO)S(=O)(=O)c2ccc(-c3ccc(C(=O)N(C)C)cc3)cc2O[C@@H]1CN(C)Cc1ccccc1C(=O)O`, the Potency is reported as “inactive”. For `O=C(Cn1c(=O)nc(-c2ccccc2)c2cc(Cl)ccc21)NCc1ccc(Cl)cc1`, the Potency was “inactive”. In the case of `COc1ccc(S(=O)(=O)N2CCN(CC(=O)N3CCNC3=O)CC2)cc1OC`, the Potency is reported as “inactive”. With `OCCNc1nc(Nc2ccc(Cl)c(Cl)c2)nc2ccccc12` the Potency was 3.98 µM (active). `O=C(C[C@H]1C[C@H]2c3cc(NS(=O)(=O)c4ccc(F)cc4)ccc3O[C@H]2[C@H](CO)O1)NCc1cc(F)ccc1F` was tested, and the Potency was “inactive”. In the case of `COc1cc(SC)ccc1C(=O)NCCOc1ccccc1Cl`, the Potency is reported as “inactive”. With `Cc1ccc(NC(=O)Cc2ccc(NC(=O)N3CCCCc4ccccc43)cc2)cc1` the Potency was 7.94 µM (active). With `CCCNC(=O)c1cc(C2CCCCN2C(=O)OC)on1` (stereo not drawn) the Potency was “inactive”. `CCOc1ccc2[nH]c(=S)sc2c1` was tested, and the Potency was “inactive”. For `O=C1NC[C@H](CCCCN2C[C@H](Cc3ccc(O)cc3)N(CC3CCCCC3)C(=O)C2=O)N(CCc2ccccc2)C1=O`, the Potency was “inactive”. In the case of `C[C@H](CO)N1C[C@H](C)[C@@H](CN(C)C(=O)C2CCCCC2)OCc2cnnn2CCCC1=O`, the Potency is reported as “inactive”. In the case of `Cc1ccc(C(O)c2ncc(-c3ccccc3F)[nH]2)cc1F` (stereo not drawn), the Potency is reported as “inactive”. In the case of `O=C(NCCO)c1cccc(-c2cccc3nccn23)c1`, the Potency is reported as “inactive”. With `CCN(CC)C(=O)C1CCCN(Cc2cccc(Cl)c2)C1` (stereo not drawn) the Potency was “inactive”. `CC1(C(=O)Nc2ccc3c(c2)OCCO3)CN(S(C)(=O)=O)CC(=O)N1Cc1cccc(F)c1` (stereo not drawn) was tested, and the Potency was “inactive”. `Cc1ccc(CNC(=O)CSc2c3c(nc4cc(Cl)ccc24)CCCC3)cc1` was tested, and the Potency was “inactive”. `O=C(NCCC1CCCCN1S(=O)(=O)c1ccc(F)cc1)C(=O)NC1CC1` (stereo not drawn) was tested, and the Potency was “inactive”. For `CCN(CC(=O)Nc1ccc(NC(C)=O)cc1)C(=O)C1CC(=O)N(c2ccc3c(c2)OCCO3)C1` (stereo not drawn), the Potency was “inactive”. `Cc1cc(Cl)ccc1NNC(=O)c1snnc1C` was tested, and the Potency was 2 µM (active). For `CCc1oc(-c2ccc(OC)cc2)c(C(=O)OCCCCCO)c1C(C)OCCO` (stereo not drawn), the Potency was “inactive”. With `COc1ccc(CNS(=O)(=O)c2ccc(-c3cnc(C4CC4)o3)cc2)cc1` the Potency was “inactive”.
